# In the library only some 3.8% were active in any assay of this set; here they are far more common.
# PfHsp90 yeast 2: growth inhibition of yeast expressing Plasmodium Hsp90; S. cerevisiae expressing PfHsp90, BacTiter-Glo ATP, 48 h; yeast lacking PDR1 and PDR3 efflux regulators; inhibition, % at 9.4 µM; hit rate 0.32% among 310,000;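 active = every replicate shows inhibition above about 80%, whatever the replicate mean, limit read from the data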;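 also: 0% = DMSO neutral controls and 100% = 20 µM radicicol positive controls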
# Beta2AR agonist: activates human beta-2 adrenergic receptor causing internalization; P07550; Am2.2-beta2AR cells, FAP receptor internalization, flow cytometry; response, % (test concentration not listed); hit rate 0.43% among 340,000;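 active = response above a set limit, near 3 SD of response in nonfluorescent compounds, cut at about 42% in these data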
# Target sequence (P07550 whole entry, looked up): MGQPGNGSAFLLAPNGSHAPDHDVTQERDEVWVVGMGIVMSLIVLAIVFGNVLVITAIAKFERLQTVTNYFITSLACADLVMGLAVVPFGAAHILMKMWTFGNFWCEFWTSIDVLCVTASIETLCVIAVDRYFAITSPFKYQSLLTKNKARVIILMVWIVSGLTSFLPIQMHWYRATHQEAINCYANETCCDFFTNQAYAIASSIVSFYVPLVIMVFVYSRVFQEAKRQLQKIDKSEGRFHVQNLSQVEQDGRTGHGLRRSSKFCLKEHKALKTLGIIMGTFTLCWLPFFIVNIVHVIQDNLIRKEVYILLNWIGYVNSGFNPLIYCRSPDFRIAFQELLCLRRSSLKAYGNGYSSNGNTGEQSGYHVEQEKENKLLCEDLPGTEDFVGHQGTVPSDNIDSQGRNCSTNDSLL
# tim10-1 inh: growth inhibitors of tim10-1 mutant yeast. AID 463190. hit rate 2.2% among 330,000. S. cerevisiae tim10-1 ts strain growth, BacTiter-Glo, 24 h. inhibition, % at 20 µM;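 active = inhibition of at least 40%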;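 also: mutant grown at 25 °C; 0% = DMSO wells with yeast and 100% = wells holding no yeast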
# tim23-1 inh: growth inhibitors of tim23-1 mutant yeast; S. cerevisiae tim23-1 growth, BacTiter-Glo luminescence, 24 h; inhibition, % at 20 µM; hit rate 1.3% among 330,000;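 active = growth inhibition of the mutant yeast at or above 50%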;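 also: temperature-sensitive mutant grown at 25 °C; plate controls were DMSO-treated mutant yeast for no effect and medium wells lacking yeast for full effect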
# TIM10 inh: TIM10 yeast growth inhibition | S. cerevisiae TIM10 strain growth, BacTiter-Glo luminescence, 24 h | AID 463195 | inhibition, % at 10 µM | hit rate 1.4% among 330,000;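 active = inhibition of 40% or more at the single tested concentration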;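 also: wild-type TIM10 isogenic control strain grown at permissive 25 °C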
# tim10-1 conf: tim10-1 yeast growth inhibition, confirmed; shares compounds with tim10-1 inh; S. cerevisiae tim10-1 ts strain growth, BacTiter-Glo, 24 h; inhibition, % at 20 µM; hit rate 56% among 7,400;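 active = inhibition of yeast growth at or above a set limit in either of two repeat tests at 20 µM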;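 also: tim10-1 mutant grown at permissive 25 °C to find synthetic lethal compounds; 0% = DMSO yeast wells and 100% = medium wells without yeast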
# Numbers without * were called inactive; . = no result given.
SMILES,PfHsp90 yeast 2,Beta2AR agonist,tim10-1 inh,tim23-1 inh,TIM10 inh,tim10-1 conf
CC(C)(C)C(=O)[C@@H]1[C@@H]2C(=O)N(C3CCCCC3)C(=O)[C@@H]2[C@H]2c3ccccc3C=CN12,4.2,14.3,40.5*,26.1,26.0,25.8
Cc1cc(Cl)ccc1NC(=S)NCCC(c1ccccc1)c1ccccc1,-25.0,-2.6,40.5*,12.5,30.5,14.9
Cc1ccccc1OCC(=O)Nc1ccncc1,0.0,8.0,-4.8,-3.9,10.9,.
Cc1ccc(S(=O)(=O)N(CC(=O)NCc2ccc(F)cc2)C(=O)N2CCN(C)CC2)cc1,23.3,-3.7,6.7,7.9,-6.9,.
COc1ccc(/C=N/Nc2ncnc3c2[nH]c2ccccc23)c(OC)c1OC,-9.3,-0.4,-3.6,-18.4,-1.4,.
COc1ccc(C2NC(=S)NC(O)(C(F)(F)F)C2C(=O)c2cccs2)cc1 (stereo unspecified),.,-3.5,42.6*,15.4,2.0,15.8
CCOC(=O)c1ccc(N2C(=O)CC(N3CCN(Cc4ccccc4)CC3)C2=O)cc1 (stereo unspecified),5.3,-3.7,28.3,25.5,7.7,.
COc1ccc(-c2cc3nc4c(c(N5CCC6(CC5)OCCO6)n3n2)CCC4)cc1,16.6,1.1,47.2*,40.1,31.8,33.2*
O=C(O)CC1S/C(=N/N=C/C2CC=CCC2)NC1=O (stereo unspecified),-14.4,1.6,2.9,10.7,-23.7,.
Cc1ccc(-c2nc(C(=O)NCCCN3CCOCC3)cc3c2[nH]c2ccccc23)cc1,.,-25.9,40.5*,26.0,18.5,32.4*
CCCNS(=O)(=O)c1cc(CN2C(=O)c3cccnc3C2=O)ccc1OC,22.0,4.3,-3.3,0.6,4.6,.
COc1ccc(/C(N)=N/OC(=O)C2CCCCC2)cc1,0.2,-2.9,50.6*,24.7,34.1,31.4*
O=C(Nc1nc2cc3c(cc2s1)OCO3)c1ccco1,33.1,-6.3,.,.,.,.
CC(C)(C)c1ccc(C(=O)Cn2cnnc2C#N)cc1,34.3,-6.5,28.5,37.3,26.9,.
O=C(O)c1cc(NS(=O)(=O)c2ccc(F)cc2)cc(NS(=O)(=O)c2ccc(F)cc2)c1,-4.8,-0.5,7.3,3.7,10.0,.
CC(C)C1OC(c2cccc(NC(=O)c3cccs3)c2)OCC1(C)C (stereo unspecified),-40.3,-4.9,44.1*,22.6,39.3,32.5*
O=[N+]([O-])c1ccc(Cn2cc(-c3cccc(C(F)(F)F)c3)nn2)cc1,-8.9,-9.1,46.6*,49.1,19.6,32.4*
CN(C(=O)c1cccc(NC(=O)Cc2ccc(NC(=O)C3CCCN(C(=O)C4CC4)C3)cc2)c1)C1CCCCC1 (stereo unspecified),13.4,-15.2,.,.,.,.
COc1ccc(C(=O)c2sc(Nc3ccccc3)nc2N)cc1,5.6,-8.0,1.1,13.0,2.6,.
COc1cccc(OCCc2c(C)n[nH]c2C)c1,-5.2,8.1,14.0,10.3,10.1,.
COc1ccc(OC)c(NC(=O)Cc2coc3ccc4ccccc4c23)c1,6.3,1.1,41.8*,23.5,29.5,7.5
CCn1nc(NC(=O)c2ccncc2)c2cc3ccccc3nc21,3.0,-7.4,31.6,2.1,19.9,.
CCC(C)n1c(=O)c2sccc2n2c(CCCC(=O)N3CCC(C(N)=O)CC3)nnc12 (stereo unspecified),-5.9,-4.6,-3.7,16.6,-0.1,.
Cc1ccc(NC(=O)OC(C)N2CCCCC2)cc1NC(=O)OC(C)N1CCCCC1 (stereo unspecified),-15.9,12.6,.,.,.,.
COc1cc(/C=N/NC(=O)c2cccc(NC(=O)c3ccccc3C)c2)ccc1O,-32.6,9.3,-9.3,-7.7,32.4,.
SMILES,PfHsp90 yeast 2,Beta2AR agonist,tim10-1 inh,tim23-1 inh,TIM10 inh,tim10-1 conf
CCOC(=O)C1CCN(C(=O)CN(Cc2ccc(Cl)cc2)S(C)(=O)=O)CC1,-18.3,-2.2,97.4*,9.0,12.6,1.1
COc1ccccc1-c1noc(CCC(=O)Nc2cc(C(F)(F)F)ccc2Cl)n1,.,-12.1,43.1*,25.0,10.6,22.4
COc1ccc(C(c2nnnn2C(C)C)N2CCN(C(=O)c3ccco3)CC2)cc1 (stereo unspecified),10.8,21.8,22.7,22.8,0.2,.
CSc1ccc2nnc(-c3cccc(F)c3)n2n1,-6.6,-3.1,48.5*,48.3,19.7,41.4*
COc1ccc(NC(=O)N2CCCc3ccccc32)c(OC)c1,9.5,0.2,23.5,29.1,10.4,.
CN(NS(=O)(=O)c1ccc(Cl)cc1)c1ncc(C(F)(F)F)cc1Cl,-9.4,-4.9,42.5*,27.1,13.9,26.2
